In the library only some 3.4% were active in any assay of this set; here they are far more common.
TMEM16A act: TMEM16A chloride channel activators or potentiators, primary screen, cell-based, HTS; Anoctamin-1 (Mus musculus), Q8BHY3; HEK293 TMEM16A/YFP-H148Q/I152L, iodide quench fluorescence; active compounds read low; B-score at 10 µM; 340,000 tested, 0.3% active; AID 623877, 2012;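 active means fluorescence-ratio B-score plate-corrected deviation score at least 3 library SD below zero, with starting fluorescence score within 5 deviations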;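 further: channel opened by trigger with iodide after compound preincubation; score built on the fluorescence ratio of max minus min over baseline; more negative score means more quench and so TMEM16A activation or potentiation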
Target sequence (Q8BHY3 whole entry, looked up): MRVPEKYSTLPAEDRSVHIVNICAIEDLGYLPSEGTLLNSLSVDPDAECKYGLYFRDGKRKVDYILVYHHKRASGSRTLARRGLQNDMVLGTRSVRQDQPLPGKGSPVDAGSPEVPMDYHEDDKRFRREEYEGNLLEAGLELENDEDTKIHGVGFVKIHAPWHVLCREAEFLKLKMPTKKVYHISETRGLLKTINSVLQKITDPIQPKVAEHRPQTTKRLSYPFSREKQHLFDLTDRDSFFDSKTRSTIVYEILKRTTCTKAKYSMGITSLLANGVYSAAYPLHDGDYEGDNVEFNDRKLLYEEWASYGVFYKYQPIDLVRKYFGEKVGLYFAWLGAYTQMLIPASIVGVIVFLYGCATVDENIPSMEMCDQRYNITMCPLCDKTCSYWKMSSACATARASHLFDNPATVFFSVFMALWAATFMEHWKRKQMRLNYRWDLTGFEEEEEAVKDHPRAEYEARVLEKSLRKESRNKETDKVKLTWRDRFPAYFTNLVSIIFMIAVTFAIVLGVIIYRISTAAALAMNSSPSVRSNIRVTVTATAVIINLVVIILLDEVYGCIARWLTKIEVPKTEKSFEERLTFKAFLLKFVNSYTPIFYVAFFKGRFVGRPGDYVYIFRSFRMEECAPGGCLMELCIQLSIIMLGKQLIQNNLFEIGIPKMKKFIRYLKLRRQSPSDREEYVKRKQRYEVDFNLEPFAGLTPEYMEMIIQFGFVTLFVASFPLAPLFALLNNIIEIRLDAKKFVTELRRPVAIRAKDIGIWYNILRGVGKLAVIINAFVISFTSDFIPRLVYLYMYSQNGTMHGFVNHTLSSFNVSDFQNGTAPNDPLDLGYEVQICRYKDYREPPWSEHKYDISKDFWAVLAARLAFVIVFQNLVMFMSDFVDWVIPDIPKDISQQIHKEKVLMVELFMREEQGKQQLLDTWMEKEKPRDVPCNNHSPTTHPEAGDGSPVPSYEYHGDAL
MEKK2 mut-MEK5: MEK5 binding signal on mutant MEKK2 PB1, primary screen, biochemical, multiplex bead flow cytometry, Alexa488-MEK5; 290,000 tested, 0.35% active; percent response, % at 10 µM; Alexa488-MEK5 binding to MEKK2 mutant; AID 1530, 2009; in the data active means percent response above about 24%, passing the limit was not always enough
MEKK2wt PB1 HTS: modulators of MEK5 binding to wildtype MEKK2, primary screen, biochemical, multiplex bead flow cytometry, Alexa488-MEK5. Alexa488-MEK5 binding to MEKK2 WT; actives lie on both sides. binding response (% of control), % at 10 µM. 290,000 tested, 1.1% active. Mitogen-activated protein kinase kinase kinase 2 (Homo sapiens), Q9Y2U5; in the data active means binding response below about 67% or above about 130%
ANO1 block: TMEM16A chloride channel inhibitors, primary screen, cell-based, HTS | Anoctamin-1 (Mus musculus), Q8BHY3 | normalized B-score (activity score, 25-100; higher = stronger inhibition) at 10 µM | 310,000 tested, 1.2% active | HEK293 TMEM16A/YFP iodide influx fluorescence, ionomycin;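 active means ratio plate-corrected score three or more library SD toward inhibition, starting fluorescence score within five deviations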;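 further: score derived from kinetic fluorescence span divided by baseline fluorescence per well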
MEKK3 PB1 HTS: modulators of MEKK3-MEK5 PB1 binding, primary screen, biochemical, wildtype MEKK3, multiplex bead flow cytometry, Alexa488-MEK5; binding response (% of control), % at 10 µM; 290,000 tested, 1.4% active; bead-based flow cytometry, Alexa488-MEK5 binding to MEKK3; actives lie on both sides; 0 = blocked by unlabeled MEK5, 100 = vehicle; AID 1529, 2009; Mitogen-activated protein kinase kinase kinase 3 (Homo sapiens), Q99759;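 active means binding response more than 3 SD above or below the average of its plate-row segment, actives on both sides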;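 further: Alexa488 bead fluorescence after subtracting the streptavidin-only scavenger bead signal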
NTR1 agonist: agonists of human NTR1, primary screen, imaging, U2OS cells, beta-arrestin-GFP, high content; NTR1-U2OS beta-arrestin-GFP spot imaging, agonist mode; activation, % at 20 µM; 330,000 tested, 0.17% active; AID 493036, 2011;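 active means activation at or above 40% of the spot to cytoplasm intensity ratio, with at least 20 cells analyzed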;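 further: 0% = DMSO without peptide and 100% = 100 nM NTR1 peptide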
* marks the source's active call; other numbers are inactive results; i = inactive; · = no result shown; [ ] = another dose, or the depositor's remark.

SMILES | TMEM16A act | MEKK2 mut-MEK5 | MEKK2wt PB1 HTS | ANO1 block | MEKK3 PB1 HTS | NTR1 agonist
C#CCOCCOCCOCCNc1nc(N2CCN(C(=O)CCCCCCCCCCNC(=O)[C@H]([C@@H](C)CC)n3cc(CCCCN=C(N)N)nn3)CC2)nc(N2CCN(C(=O)CCCCCCCCCCNC(=O)[C@H](CCCCN)n3cc(C)nn3)CC2)n1 | · | · | · | i | · | 4
CCCOc1ccc(C(=O)NC(=S)NNC(=O)c2c(-c3ccccc3)noc2C)cc1 | i | -20 | 60 | 100* | 61 | 3
CC(C)OC(=O)Cn1nc(C(c2ccccc2)c2ccccc2)oc1=O | i | 3 | 104 | i | 102 | 0
Cc1ccc(S(=O)(=O)/N=C2\C=C(Nc3cccc(C(=O)O)c3)C(=O)c3ccccc32)cc1 | i | -6 | 90 | 25* | 100 | -1
CCOC(=O)C1=C(SCC(=O)Nc2ccccc2)NC(=O)C(C#N)C12CCCCC2 (centres undefined) | -31* | 10 | 103 | i | 107 | 3
COc1cc(Br)c(Br)c(Br)c1N | i | -1 | 101 | i | 101 | 0
N#CCN1CCC(c2cc(-c3ccco3)n[nH]2)CC1 | · | -13 | 82 | i | 94 | 0
C/C(=N/NC(=O)CNC(=O)c1ccncc1)c1ccco1 | i | -6 | 90 | i | 91 | -1
Oc1cc2c(cc1O)C1c3ccc(O)c(O)c3OCC1(O)C2 (centres undefined) | -12* | -2 | 97 | i | 99 | 8
O=C(NCCNC(=O)c1ccccc1F)c1ccco1 | i | -25 | -12*[inhibitor] | i | 0.0*[inhibitor] | 0
Cc1ccnc(NC(=O)C2CCN(S(=O)(=O)c3ccc4c(c3)CC(C)N4C(=O)C3CCC3)CC2)c1 (centres undefined) | i | -2 | 100 | 25* | 97 | 0
O=C(O)CCCCCCCCc1cn(CCc2c[nH]c3ccccc23)nn1 | i | -25 | 69 | i | 67 | -1
Cc1cccc2cc3c(N)c(C(=O)N4CCc5ccccc54)sc3nc12 | i | 23 | 30* | i | 122 | -2
Cc1[nH]c2ccc(C(=O)NCCCN3CCCC3)cc2c1C | i | 15 | 127 | i | 104 | 0
COc1ccc(OCC(=O)N(Cc2cccs2)C2CCS(=O)(=O)C2)cc1 (centres undefined) | i | -1 | 101 | i | 101 | 1
Cc1ccccc1C1=NC(C(F)(F)F)(C(F)(F)F)c2c(n(C)c(=O)n(C)c2=O)N1 | i | 1 | 108 | i | 127 | 3
Cc1cc(=O)[nH]c(SCC(=O)Nc2ccc(Br)cc2)c1C#N | i | 0 | 105 | 100* | 104 | 5
CN(Cc1ccccc1F)C(=O)CCCNC(=O)c1ccc(Cl)cc1 | i | 2 | 108 | i | 101 | 2
CCOc1ccc([C@@H]2CC=C(C(=O)O)[C@H](c3cccc(Cl)c3)N2S(=O)(=O)c2ccc(C)cc2)cc1 | -6.9* | · | · | i | · | -1
O=C(O)Cn1nc(-c2ccccc2)c2ccccc2c1=O | i | -1 | 97 | i | 100 | -1
Clc1ccc(OCCOCCN2CCc3ccccc3C2)c(Cl)c1 | i | 26 | 123 | i | 104 | 0
COC(=O)C1(CC2CC(c3ccncc3)=NO2)CCN(C(=O)OC(C)(C)C)CC1 (centres undefined) | i | · | · | i | · | -4
O=C(c1ccc(Br)cc1)c1cc2ccc(O)cc2oc1=O | i | 2 | 101 | 25* | 102 | 1
Clc1ccc2[nH]c3c(NCC4CCCO4)ncnc3c2c1 (centres undefined) | · | -2 | 101 | 100* | 99 | 9
CC1(c2ccc(OC(F)F)cc2)NC(=O)N(CC(=O)Nc2ccc3c(c2)OCO3)C1=O (centres undefined) | -5.9* | 4 | 101 | i | 100 | 3
SMILES | TMEM16A act | MEKK2 mut-MEK5 | MEKK2wt PB1 HTS | ANO1 block | MEKK3 PB1 HTS | NTR1 agonist
CCN=C(NCC)SC1CC(=O)N(c2cccc(OCC)c2)C1=O (centres undefined) | -9.4* | · | · | i | · | 1
CCC1(CC)Cc2ccccc2C(N)=C1C#N | -53* | 0 | 104 | i | 97 | 2
O=C(NCc1cccc(F)c1)C1CCC(=O)N(C2CC2)C1 (centres undefined) | i | 8 | 108 | i | 105 | 3
CCOc1cccc2cc(C(=O)N3CCc4ccccc43)c(=O)oc12 | i | 8 | 5.0* | i | 100 | -2
O=C(COC(=O)CNC(=O)C1CCCCC1)Nc1ccccc1Cl | i | · | · | · | · | 0
CC1(C)C/C(=N\NC(=S)Nc2ccccc2F)c2cc(O)ccc2O1 | i | -2 | 88 | i | 90 | 5
CC(=O)c1ccc(N2CCN(C(=O)c3ccc(NC(=O)C4CCCO4)cc3)CC2)cc1 (centres undefined) | i | -5 | 87 | i | 81*[inhibitor] | -2
COc1ccc(C2CC(C(F)(F)F)n3nc(CO)c(Cl)c3N2)cc1OC (centres undefined) | -14* | -1 | 105 | i | 103 | 0
COc1ccccc1N1CCN(C(=O)C2C3C=CC4(CN(Cc5ccccc5Cl)C(=O)C24)O3)CC1 (centres undefined) | i | -2 | 86 | i | 82*[inhibitor] | 0
CC(C)(C)C1CCc2onc(C(=O)Nc3cnn(Cc4ccc(F)cc4)c3)c2C1 (centres undefined) | i | 0 | 92 | i | 95 | 12
O=C(Nc1ncc(S(=O)(=O)c2ccc([N+](=O)[O-])cc2)s1)c1cccnc1 | i | 1 | 106 | i | 105 | 2
CCN(CC)CCCCCOc1ccccc1OC | i | 6 | 102 | 25* | 100 | 0
Cc1ccc(C(=O)Nc2ccc(Cc3ccncc3)cc2)cc1[N+](=O)[O-] | i | · | · | 100* | · | 0
CCSc1cc(C)nc2ncnn12 | -19* | 15 | 111 | i | 110 | 0
C[C@H](NC(=O)C1(c2ccccc2)CCN(C(=O)[C@H]2CSCN2C(=O)OC(C)(C)C)CC1)C(=O)O | -5.1* | 6 | 107 | i | 114 | 0
Cc1sc2nc(C(C)Sc3n[nH]c(N)n3)[nH]c(=O)c2c1C (centres undefined) | · | -1 | 98 | i | 101 | 2
